In PubChem BioAssay (NCI) one finds growth data, which are given here for seven molecules.

SMILES strings stand for the structures. About 83,000 compounds went through this panel and 20% of them were active in at least one assay; those are over-represented in the sample as a whole.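 Treatment: one concentration, 48 hours, 96-well format. Scoring: percent growth, with anything below 10 considered active.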 Active and inactive are the calls of the source.

The assay concerns MDA-MB-468 breast. Kind of assay: NCI-60 one-dose screen, 48 h (100 = growth as untreated, 0 = no growth, -100 = all killed). As to conditions: 10 µM unless noted.
Regarding `Cc1ccc(/C=C/C(=O)c2ccc(N)cc2)c(C)c1`, the growth was 88.7% (inactive). In the case of `COC(=O)/C=C1/SC(N2N=C(c3cccs3)CC2c2ccc(F)cc2)=NC1=O` (configuration not stated) it was 36.7% (inactive); in that of `Oc1c(CCl)cc(Cl)cc1Cc1cc(Cl)cc(Cc2cc(Cl)cc(CCl)c2O)c1O`, 18.8% (inactive).

As to `CCCCCCCCCCCCN1CCCC(C)C1` (configuration not stated), the growth is 68.4% (inactive).

Consider `CCNCCNc1cc(-c2ccc(C(=O)OC)cc2)c(C#N)c2nc3ccccc3n12`, for which the growth is 31.4% (inactive). In the case of `CC(=O)Nc1ccc(S(=O)(=O)N/N=C(\C)c2ccc(C)cc2C)cc1` it was 112% (inactive). To `COc1ccc2[nH]cc(-c3cc(N)n4nc(-c5c[nH]c6ccc(OC)cc56)cc4n3)c2c1` belongs -47.9% (active).
